This is one part of the list. Inconclusive results are not listed. Active and inactive are the calls of the source. Calls come from the whole dose curve; as a rule, active = well fitted curve in the direction sought with a large enough effect; inconclusive = small, poorly fitted or top-dose-only effect, or another doubt; inactive = no such curve, though single readings can be large or run the other way.
experiment: Secondary assay for Activators of Human Pyruvate Kinase M2 isoform - Cell Titer Glo cytotoxicity assay; details: HeLa viability, CellTiter-Glo ATP luminescence, 24 h; series mostly up to 57.5 µM
Experimental: NIH Chemical Genomics Center [NCGC] Matthew G. Vander Heiden, M.D., Ph.D. [Harvard Medical School, 77 Avenue Louis Pasteur, Boston, MA 02115] MLPCN Grant: 1 R03 MH085679-01 NCGC Assay Overview: We have identified a series of activators of the M2 isoform of human pyruvate kinase. The assay described here examines the cytotoxicity of these compounds by measuring the total ATP content of Hela cells after 24 hrs of exposure to compound.
Assay Protocol: 500 Hela cells/ 4ul in media (DMEM with high glucose, 10% FBS, 1x Pen Strep, 1x NEAA) were dispensed into a white solid 1536-microwell plate with a Thermo Multidrop. The plates were incubated at 37 degrees Celsius for 24 hours. The cells were then treated with compounds using the Kalypsys pin tool, delivering 23 nl of test compounds and the control doxorubicin. The plates were then incubated for an additional 24 hours at 37 degrees C after which 4 ul of Promega Cell-Titer Glo was dispensed using the Thermo Multidrop. The plates were incubated at room temperature for 10 min before reading luminescence on the Perkin Elmer ViewLux with images collected with 2x binning and a 5 sec exposure time.

SMILES | outcome
O=C(NCc1cccs1)C1CCN(S(=O)(=O)c2ccc3c(c2)OCCO3)CC1 | inactive
Cc1cc2c(s1)c1cnn(Cc3c(F)cccc3Cl)c(=O)c1n2C | inactive
CC(=O)c1cc(C#N)c(SCC(=O)Nc2nccs2)nc1C | inactive
CSc1nc2ccc(S(=O)(=O)N3CCc4ccccc43)cc2s1 | inactive
O=S(=O)(NC1CCN(S(=O)(=O)c2ccc3c(c2)OCCO3)CC1)c1c(F)cccc1F | inactive
Cn1c2cc(B(O)O)sc2c2cnn(Cc3ccccc3F)c(=O)c21 | inactive
Cc1ccc(Cn2ncc3c4sc(C)cc4n(C)c3c2=O)c(C)c1 | inactive
O=S(=O)(NCC1CN(S(=O)(=O)c2ccc3c(c2)OCCO3)C1)c1c(F)cccc1F | inactive
CN(C)N=Nc1ccc2nc[nH]c2c1 | inactive
O=S(=O)(NCCCCCCNS(=O)(=O)c1c(F)cccc1F)c1ccc2c(c1)OCCO2 | inactive
O=C(NCc1ccccn1)c1c(O)c2c([nH]c1=O)CCCC2 | inactive
O=C(c1c(F)cccc1F)N1CCN(S(=O)(=O)c2ccc3c(c2)OCCO3)CC1 | inactive

From PubChem BioAssay AID1898 (National Center for Advancing Translational Sciences (NCATS), 2009)
